D3 ag = activates the human D3 dopamine receptor. P35462. D3R DiscoveRx beta-arrestin cells, luminescence, 90 min. max activation, %. hit rate 0.58% among 410,000. AID 652048; in the data active = max activation above about 30%; also: 0% is about no effect
Target sequence (P35462 whole entry, looked up): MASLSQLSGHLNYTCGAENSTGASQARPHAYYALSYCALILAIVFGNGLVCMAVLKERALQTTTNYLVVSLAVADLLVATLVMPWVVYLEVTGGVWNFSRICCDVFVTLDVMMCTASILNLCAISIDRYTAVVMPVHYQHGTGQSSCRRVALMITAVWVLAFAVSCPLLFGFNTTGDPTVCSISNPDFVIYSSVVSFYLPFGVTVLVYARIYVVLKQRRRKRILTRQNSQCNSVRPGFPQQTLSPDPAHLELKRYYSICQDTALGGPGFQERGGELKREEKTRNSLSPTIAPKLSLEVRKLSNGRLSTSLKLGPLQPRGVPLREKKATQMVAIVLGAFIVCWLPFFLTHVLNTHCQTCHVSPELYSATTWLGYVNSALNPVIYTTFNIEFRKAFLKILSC
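Agonist mode: compounds and dopamine controls were applied to plated cells for 90 min at 37 degrees C after an overnight attachment at 1500 cells/well. Luminescent read-out followed 30 - 60 minutes at room temperature with DiscoveRx detection reagent.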
D3 antag = blocks the human D3 dopamine receptor | P35462 | D3R cells, DiscoveRx beta-arrestin luminescence, antagonist mode; hits give low values | max response, negative = inhibition, % | hit rate 2.5% among 360,000 | AID 652054; in the data active = max response below about -50%; inconclusive = no clear call, values can overlap the other calls; also: % is scaled to controls: 0 for no effect and ±100 for the full control effect
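Cells plated overnight at 1500 cells/well, then exposed to library compounds with dopamine controls for 90 minutes at 37 degrees C. DiscoveRx reagent added for 30–60 minutes at room temperature; luminescence read, quantitative HTS format.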
TSHR antag = blocks TSH signaling through the human TSH receptor; activity change, negative = inhibition, % at 11.5 µM; TSHR-expressing cells, TSH-stimulated cAMP HTRF, 2 h; hits give low values; hit rate 0.2% among 330,000;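 active = activity change below a set negative limit, meaning inhibition stronger than a set level, cut at about -70% in these data; inconclusive = activity change between two set negative limits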; also: % is scaled to controls: 0 for no effect and ±100 for the full control effect
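TSHR-expressing cells, 200/well, pre-treated with compound, then stimulated with EC80 TSH (4nM final) for 2 hours at 37 deg C. cAMP measured by competitive HTRF: anti-cAMP cryptate antibody in lysis buffer plus cAMP-d2, read after 30 minutes at room temperature.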
B2AR arrestin = agonists driving beta-arrestin recruitment to human beta2-adrenergic receptor | P07550 | beta-arrestin recruitment to beta2AR, cell-based reporter | Potency, µM (highest dose often 46.1 µM), inactives show at the top dose activation, hits mostly activators | hit rate 0.02% among 330,000 | AID 492947; active = well fitted activation curve with a large enough effect; inconclusive = small, poorly fitted or top-dose-only effect;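 also: potency is read from the fitted curve at half-maximal effect; 0% = DMSO controls and full agonism = EC100 isoproterenol or metaproterenol; nearly all actives have a fitted effect of over 65% in size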
Active calls of the source: *; u = inconclusive; x = no result given. Sampled rows, rich in hits. Any-hit rate of the full collection: about 2.9%.

SMILES	D3 ag	D3 antag	TSHR antag	B2AR arrestin
COc1ccc(NC(=O)N2CCC(C(=O)c3ccc(F)cc3)CC2)cc1	16.3	10.5	-1.6	-0.1%
O=C(Nn1c(O)c(C=C2N=c3ccccc3=N2)sc1=S)c1ccc(Cl)cc1	11.0	-18.9	54.7	0.3%
CN(c1ccccc1)S(=O)(=O)c1ccc(NC(=O)c2cc(=O)c3ccccc3o2)cc1	2.5	x	x	x
Cc1ccc(S(=O)(=O)c2nc(-c3ccccc3)oc2SCC(=O)NC2CCCCC2)cc1	64.1*	x	x	x
CN(CC(=O)NC1CCN(Cc2ccccc2)CC1)S(=O)(=O)c1ccc(Cl)cc1	-2.1	u	21.2	-0.3%
O=C(NCCc1ccccc1)c1ccccc1Cl	-5.4	4.5	15.8	-0.8%
CC1=NC(=O)C(N=Nc2cccc(C(=O)O)c2)N1c1ccccc1 (stereo not given)	-4.9	u	-13.4	0.0%
Cc1cc(NC(=O)c2cnc3c(-c4ccccc4)c(C)nn3c2C)ccc1Br	34.0*	x	x	x
CC1=CC(C)(C)N=C(Nc2ccc(C)cc2)S1	4.8	-74.0*	-0.8	0.1%
COc1cc(C(=O)N(Cc2ccc(F)cc2)Cc2ccco2)cc(OC)c1OC	-0.7	x	x	x
O=C(CCCN1CCC(C(O)c2ccc(F)cc2)CC1)c1ccc(F)cc1 (stereo not given)	-16.5	-80.3*	x	x
O=C(Cn1c2[n+](c3ccc(C(F)(F)F)cc31)CCCCC2)c1cccc([N+](=O)[O-])c1	-12.3	-89.5*	-1.7	0.5%
NC(=O)c1cc(S(=O)(=O)NCc2ccc(F)cc2)cs1	1.2	23.4	-131.6*	0.0%
CC(C)C[C@H](NC(=O)[C@@H](COC(C)(C)C)NC(=O)[C@H](Cc1ccc(O)cc1)NC(=O)[C@H](CO)NC(=O)[C@H](Cc1c[nH]c2ccccc12)NC(=O)[C@H](Cc1cnc[nH]1)NC(=O)[C@@H]1CCC(=O)N1)C(=O)N[C@@H](CCCN=C(N)N)C(=O)N1CCC[C@H]1C(=O)NNC(N)=O	1.4	x	x	x
CCN(CC(=O)NCc1ccc(Cl)cc1)C(=O)/C=C/c1cc(OC)c(OC)c(OC)c1	0.5	2.0	-1.9	-0.2%
COc1ccc(CNS(=O)(=O)c2cccc(S(=O)(=O)N3CCOCC3)c2)cc1	11.4	-93.2*	-1.4	-0.1%
COc1cc2c(-c3ccc4cc[nH]c4c3)c(-c3ccsc3)oc(=O)c2cc1OC	51.7*	2.2	-6.3	3.0%
O=C(NCCCN1CCc2ccccc2C1)Nc1ccc(Cl)cc1	-37.7	-91.5*	15.9	0.4%
CCOC(=O)c1c(C)[nH]c(C(=O)COC(=O)C2CC2)c1C	5.7	-20.2	-0.2	0.0%
CCOC(=O)C1CCCCN1Cc1cccc(OC)c1OC (stereo not given)	-8.9	-107.5*	-9.4	1.0%
COc1ccc(CC(C)N2CCN(c3ccccc3OC)CC2)cc1OC (stereo not given)	-37.1	-92.8*	4.3	0.2%
O=C1N[C@H](Cc2ccccc2)COC(=O)[C@H](Cc2ccc(F)cc2)C/C=C\C[C@@H]1CC(=O)N(CCO)Cc1ccccc1	-39.5	-56.9*	-20.7	-1.4%
O=C(Nc1ccn(CCCNCc2ccccn2)c(=O)n1)OCc1ccccc1	-11.1	-11.4	x	x
CC(=O)N1CCc2cc(S(=O)(=O)NCCN3CCC(C)CC3)ccc21	2.1	-57.7*	-2.2	-0.1%
CCc1ccc(S(=O)(=O)/N=C2\C=C(Nc3ccc(O)cc3)C(=O)c3ccccc32)cc1	-30.1	-89.8*	-19.1	0.6%
SMILES	D3 ag	D3 antag	TSHR antag	B2AR arrestin
O=[N+]([O-])c1c(NCCCO)cc(Sc2ccc(Cl)cc2)c2nonc12	-65.0	-112.5*	-36.0	-0.6%
CC1(C)[C@H]2CC[C@]1(C)[C@H](O)C2	-7.8	x	x	x
Cc1cccc(C(=O)N2CCN(Cc3ccc4c(c3)OCO4)CC2)c1	-12.0	-80.5*	0.2	0.4%
CCCNS(=O)(=O)c1cccc(C(=O)OCc2cc(=O)oc3cc(OC)ccc23)c1	-2.0	23.1	-11.0	0.3%
O=C(CSc1nnc(-c2cnccn2)n1Cc1ccco1)c1ccc(Cl)cc1	-8.6	-63.4*	3.0	-0.2%
COc1nccnc1NS(=O)(=O)c1ccc(NC(=S)NC(=O)c2ccccc2F)cc1	-11.2	13.1	-3.4	0.0%
Cc1cccc(NC(=O)CSc2nc(-c3cccs3)cc(C(F)(F)F)c2C#N)c1C	0.2	x	x	x
CCOC(=O)c1cc2c(C)n(-c3ccc(N(C)C)cc3)c(C)c2cc(C(=O)OCC)c1=O	56.9*	27.6	-2.4	0.5%
CCOC(=O)c1nc(C)sc1-c1ccnn1S(=O)(=O)c1ccccc1C(F)(F)F	7.2	9.6	-3.0	3.2%
CCC(NC(=O)c1cccc(Cn2cc([N+](=O)[O-])cn2)c1)c1ccc(C(C)C)cc1 (stereo not given)	-20.4	-52.8*	-2.9	-1.7%
CCOC(=O)Cn1c(C2CC(=O)N(c3ccc(C)cc3)C2)nc2ccccc21 (stereo not given)	10.5	x	x	x
